# Laboratory results reported in PubChem BioAssay (NCATS).
# Records with an inconclusive call do not appear. Calls of active or inactive are those of the source. Unless noted, the call rests on the fitted dose curve; in most records, active means well fitted curve in the direction sought with a large enough effect; inconclusive means small, poorly fitted or top-dose-only effect, or another doubt; inactive means no such curve, though single readings can be large; an effect the other way counts as inactive or inconclusive.
# Tests used:
# [1] = Primary qHTS for small molecule stabilizers of the endoplasmic reticulum resident proteome: Secreted ER Calcium Modulated Protein (SERCaMP) assay (AID 1508630); further: on the % scale 0 is the no-effect control and ±100 the full control effect
# Method in brief: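 GLuc-SERCaMP-expressing SH-SY5Y cells, pretreated 16 h with compound, are challenged with thapsigargin to empty ER calcium stores; after 4 h, coelenterazine is added directly to the medium and luminescence is imaged.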
# [2] = system: HIV-1 nucleocapsid protein NCp7 (binding to TG oligonucleotide); test: HIV Nucleocapsid (AID 346; call rule not given here;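 further: potency means the concentration at half of the fitted maximal effect; potency is for inhibitors that block NC binding and lower polarization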); conditions: HIV-1 NC / fluorescein-TGTGTGTG probe, fluorescence polarization
# Method in brief: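 Fluorescence polarization readout: labelled TG4xF oligo (10 nM) with 100 nM nucleocapsid protein, high-salt (250mM NaCl) Hepes pH 7.5 buffer containing zinc and fresh reducing agents. Compounds added by pin tool; incubation 1 hr, room temperature.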
# [3] = molecular target: Lysosomal acid glucosylceramidase (Homo sapiens) (UniProt P04062); test: Glucocerebrosidase-p2 (AID 348; in the data active means potency below about 10 µM; further: potency means the concentration at half of the fitted maximal effect); conditions: purified GBA, blue fluorogenic substrate, 40 min
# Method in brief: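 Compounds titrated from 0.6 nM upwards against 0.2 nM enzyme in pH 5.9 citric acid/KH2PO4, taurocholate, tween-20; blue fluorogenic substrate 80 uM, 40 min room temperature, stopped and read Ex 365/Em 440 for AC50.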
# [4] = AP1 Signaling Pathway (AID 357; active means well fitted curve in either direction with a large enough effect, not every such curve was filed as active; further: on the % scale 0 is the no-effect control and ±100 the full control effect)
# Method in brief: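 ME-180 cells with beta-lactamase reporter under AP-1 response element, stimulated with EC50 EGF; compounds tested in titration series, 5 h at 37 °C. CCF4 substrate added 2.5 h at room temperature; 460/530 nm emission ratio gave %activity and AC50.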
# [5] = molecular target: Cytochrome P450 1A2 (Homo sapiens) (UniProt P05177); test: p450-cyp1a2 (AID 410; calls by dose curve; further: potency means the concentration at half of the fitted maximal effect;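 on activity change, negative = inhibition: -100% = full effect of reference inhibitor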)
# Method in brief: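 Inhibition was calculated relative to 57 uM furafylline (full inhibition). The reaction used human CYP1A2 at 20nM with Luciferin-ME at its Km, 100uM, driven by an NADPH-regenerating system for 60 min at room temperature.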
# [6] = Stat Signaling Pathway (AID 446; active means well fitted curve in either direction with a large enough effect, not every such curve was filed as active;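 further: ME-180 cervical cancer cells given 40 pM IL-6 alongside compound; SIE-controlled beta-lactamase reporter measured as 460/530 nm FRET emission ratio; on the % scale 0 is the no-effect control and ±100 the full control effect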)
# Method in brief: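 Reporter line: ME-180 cervical carcinoma, SIE-beta-lactamase. Treatment: compound with 40 pM IL-6, 5 hrs, 37 C, in low-serum OPTI-MEM with 10 mM HEPES pH 7.3. Detection: 460/530 nm fluorescence.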
# [7] = molecular target: Glucocorticoid receptor (Homo sapiens) (UniProt P04150); test: GR-GFP Redistribution (AID 450;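 active means compounds whose dose series gives a full or clear partial fitted curve of increased nuclear translocation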; further: potency means the concentration at half of the fitted maximal effect); conditions: U2OS GR-GFP nuclear translocation, laser cytometry, 2 h
# [8] = molecular target: Glucocorticoid receptor (Homo sapiens) (UniProt P04150); test: GR-EFC Redistribution (AID 451; calls by dose curve; further: potency means the concentration at half of the fitted maximal effect); conditions: CHO-K1 GR-EFC translocation, beta-gal luminescence, 2 h
# Method in brief: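 Translocation of GR-ED fusion to nuclear EA restores b-gal, read by luminescence after 1 h room-temperature detection. Engineered CHO-K1 biosensor cells, 1,000/well, exposed 2 h at 37 C to titrations up to 46 uM final.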
# [9] = molecular target: Mitogen-activated protein kinase 10 (Mus musculus) (UniProt Q61831); test: JNK3 AlphaScreen Assay (AID 530; active means well fitted curve in either direction with a large enough effect, not every such curve was filed as active;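 further: kinase came from lysate of stimulated human HepG2 cells; signal reports phosphorylation of biotinylated GST-cJun 1-79 at Ser73 with 10 µM ATP; on the % scale 0 is the no-effect control and ±100 the full control effect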)
# Method in brief: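 Room-temperature AlphaScreen kinase assay; pre-activated HepG2 lysate as JNK3 source, biotin-GST-cJun(1-79) substrate, 10 uM ATP, compound 15 min preincubation.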
# [10] = molecular target: 3',5'-cyclic-AMP phosphodiesterase 4B (Homo sapiens) (UniProt Q07343); test: qHTS Assay for Inhibitors of PDE-IV (AID 607; active means well fitted activation curve with a large enough effect in the main read-out, with a control signal flat, not every such curve was filed as active; further: % of control where 0% means no effect)
# Method in brief: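 Cell-based read-out of cAMP via a modified cyclic nucleotide-gated channel and membrane potential dye (535/590 nm) in HEK293 cells expressing PDE4 endogenously. Compounds tested up to 22.9 uM final; 100 uM RO 20-1724 reference.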
# [11] = molecular target: Cytochrome P450 3A4 (Homo sapiens) (UniProt P08684); test: qHTS Assay for Inhibitors and Substrates of Cytochrome P450 3A4 (AID 884); further: potency means the concentration at half of the fitted maximal effect; nearly all actives have a fitted effect of over 50% in size
# Method in brief: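 20 nM human CYP3A4 with 25 uM Luciferin-PPXE (at KM) in 200 mM KPO4, preincubated 10 min with compound; NADPH regeneration started a 60 min RT reaction. Luciferin detected by luminescence, normalized to 57 uM ketoconazole as full inhibition.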
# [12] = molecular target: Cytochrome P450 3A4 (Homo sapiens) (UniProt P08684); test: qHTS Assay for Activators of Cytochrome P450 3A4 (AID 885); further: nearly all actives have a fitted effect of over 65% in size
# Method in brief: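 Signal was normalized against complete inhibition by 57 uM ketoconazole. The reaction used 20nM CYP3A4 with 25uM Luciferin-PPXE, 10-min compound preincubation and a 60-min NADPH-supported step at RT.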
# [13] = molecular target: Cytochrome P450 2C19 (Homo sapiens) (UniProt P33261); test: qHTS Assay for Inhibitors and Substrates of Cytochrome P450 2C19 (AID 899); further: potency means the concentration at half of the fitted maximal effect; nearly all actives have a fitted effect of over 60% in size
# Method in brief: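 5nM enzyme + 10uM Luciferin-H EGE (=KM), 50mM KPO4; cpd pin-transferred, 10 min 37C; NADPH regen, 60 min 37C; stopped w/ luciferin detection reagent, 20 min; luminescence. Normalized to 57uM ketoconazole (AC100).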
# [14] = Confirmation and Secondary Assay for Modulators of Hemoglobin Beta Chain Splicing at IVS2 654 locus (AID 910);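 further: HeLa cells stably carrying EGFP split by mutant beta-globin IVS2-654 intron; per-well total GFP intensity by laser scanning cytometry after 2-day treatment; % of control where 0% means no effect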
# Method in brief: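 Readout: per-well total peak green fluorescence (488 nm ex, 500–520 nm em) from objects 5–250 µm, reflecting correct splicing of an EGFP-654 reporter. Compounds were applied for 2 days at 37 °C to overnight-plated HeLa EGFP-654 cells; controls were DMSO and 500 nM IVS2-654 PNA.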
# [15] = Confirmation and Secondary Assay for Modulators of Hemoglobin Beta Chain Splicing at IVS2 705 locus (AID 930);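 further: HeLa cells stably expressing the EGFP-705 splicing reporter; GFP fluorescence per well restored by corrected splicing of the IVS2-705 intron in EGFP; % of control where 0% means no effect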
# Method in brief: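 HeLa EGFP-705 reporter; 500 cells/well, o/n 37C 5% CO2; cpd 2 d; 488 ex/500-520 em laser scan; total peak GFP intensity/well. Ref: 500 nM […] antisense PNA.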
# [16] = qHTS Assay for Lipid Storage Modulators (AID 1519; calls by dose curve); conditions: Drosophila S3 cells, BODIPY lipid droplet/cell ratio, laser cytometry, cells loaded with oleic acid; for activity change, negative = inhibition: at 57.5 µM (top of the series)
# Method in brief: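 Cells seeded at 5,000 per well were treated with compounds over a concentration series and loaded with oleic acid (400 uM, as added). Lipid droplet fluorescence (488 nm excitation, 500-530 nm channel) was read by laser-scanning cytometry and normalized to 20 uM Triacsin C.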
# [17] = molecular target: Ubiquitin carboxyl-terminal hydrolase 1 (Homo sapiens) (UniProt O94782); test: Inhibitors of USP1/UAF1: Pilot qHTS (AID 504865);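 further: rhodamine fluorescence freed from ubiquitin-rhodamine substrate followed over time; top concentration of the series differs between compounds; on the % scale 0 is the no-effect control and ±100 the full control effect; nearly all actives have a fitted effect of over 35% in size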
# Method in brief: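 1nM USP1/UAF1 + cpd, 15 min RT; start w/ Ub-Rho 150nM final; kinetic FL 480/540 nm, 6 reads q60 s. Buffer 50mM HEPES pH 7.8, 0.5mM EDTA, 1mM TCEP, 0.01% Tween-20, 0.1 mg/ml BSA.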
# [18] = NFAT Signaling Pathway (AID 444; active means well fitted curve in either direction with a large enough effect, not every such curve was filed as active); conditions: Jurkat NFAT-bla M1, carbachol, beta-lactamase ratio, 5 h; at 7.69 µM (top of the series)
# Method in brief: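 Read-out: CCF4 FRET ratio (460 nm/530 nm) after 1 h RT dye loading, used for %activity and AC50 from titration series. Cells: Jurkat NFAT-β-lactamase/M1 line, treated with compound plus 1 uM carbachol for 5 h, 37 °C.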
# [19] = molecular target: Cytochrome P450 2C9 (Homo sapiens) (UniProt P11712); test: qHTS Assay for Inhibitors and Substrates of Cytochrome P450 2C9 (AID 883); further: potency means the concentration at half of the fitted maximal effect; nearly all actives have a fitted effect of over 60% in size
# Method in brief: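 Inhibition of CYP2C9 is scored as loss of luminescence, with 57uM sulphaphenazole defining 100% inhibition. Substrate Luciferin-H is used at 100uM, equal to its KM; enzyme at 10nM in 25mM KPO4, 60 min at 37C with NADPH regeneration.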
# [20] = measured here: cell count channel max response
# [21] = measured here: lipid channel max response
# Sequence of Lysosomal acid glucosylceramidase (Homo sapiens) (P04062 whole entry, looked up): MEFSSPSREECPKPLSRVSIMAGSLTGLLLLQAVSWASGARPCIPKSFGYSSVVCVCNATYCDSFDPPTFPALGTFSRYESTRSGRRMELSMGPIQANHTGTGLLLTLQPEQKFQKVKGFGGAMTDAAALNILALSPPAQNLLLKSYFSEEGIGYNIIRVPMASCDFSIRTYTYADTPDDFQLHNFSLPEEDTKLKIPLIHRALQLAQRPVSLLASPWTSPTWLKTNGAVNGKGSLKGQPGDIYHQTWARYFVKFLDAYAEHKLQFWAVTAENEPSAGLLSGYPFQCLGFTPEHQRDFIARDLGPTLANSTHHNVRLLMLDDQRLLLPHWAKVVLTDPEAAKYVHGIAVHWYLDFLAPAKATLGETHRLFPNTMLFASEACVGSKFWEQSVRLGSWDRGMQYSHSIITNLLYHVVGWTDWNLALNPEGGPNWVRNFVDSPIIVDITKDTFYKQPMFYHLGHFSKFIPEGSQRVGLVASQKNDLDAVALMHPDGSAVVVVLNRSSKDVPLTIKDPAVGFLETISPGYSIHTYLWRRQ
# Sequence of Glucocorticoid receptor (Homo sapiens) (P04150 whole entry, looked up, the tested form may be a part): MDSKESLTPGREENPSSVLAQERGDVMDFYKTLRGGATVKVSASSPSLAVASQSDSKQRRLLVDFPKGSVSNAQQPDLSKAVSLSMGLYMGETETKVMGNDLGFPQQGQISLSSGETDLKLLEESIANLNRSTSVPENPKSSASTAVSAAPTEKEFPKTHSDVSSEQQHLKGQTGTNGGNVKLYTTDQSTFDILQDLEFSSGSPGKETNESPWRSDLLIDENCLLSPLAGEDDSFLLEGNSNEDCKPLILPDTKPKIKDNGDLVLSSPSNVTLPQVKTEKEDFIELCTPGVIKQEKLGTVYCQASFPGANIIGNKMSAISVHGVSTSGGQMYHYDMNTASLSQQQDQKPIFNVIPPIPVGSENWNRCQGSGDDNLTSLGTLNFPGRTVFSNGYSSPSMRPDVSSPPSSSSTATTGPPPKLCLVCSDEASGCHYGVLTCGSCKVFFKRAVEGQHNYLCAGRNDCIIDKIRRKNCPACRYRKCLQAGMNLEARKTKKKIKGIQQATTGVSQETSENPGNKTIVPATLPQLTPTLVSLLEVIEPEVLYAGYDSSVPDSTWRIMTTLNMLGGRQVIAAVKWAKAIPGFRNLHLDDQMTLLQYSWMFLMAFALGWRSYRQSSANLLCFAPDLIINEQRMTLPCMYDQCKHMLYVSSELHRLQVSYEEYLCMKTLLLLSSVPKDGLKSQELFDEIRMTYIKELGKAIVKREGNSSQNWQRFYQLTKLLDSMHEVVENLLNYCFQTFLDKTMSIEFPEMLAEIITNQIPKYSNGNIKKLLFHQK
# Sequence of Cytochrome P450 3A4 (Homo sapiens) (P08684 whole entry, looked up): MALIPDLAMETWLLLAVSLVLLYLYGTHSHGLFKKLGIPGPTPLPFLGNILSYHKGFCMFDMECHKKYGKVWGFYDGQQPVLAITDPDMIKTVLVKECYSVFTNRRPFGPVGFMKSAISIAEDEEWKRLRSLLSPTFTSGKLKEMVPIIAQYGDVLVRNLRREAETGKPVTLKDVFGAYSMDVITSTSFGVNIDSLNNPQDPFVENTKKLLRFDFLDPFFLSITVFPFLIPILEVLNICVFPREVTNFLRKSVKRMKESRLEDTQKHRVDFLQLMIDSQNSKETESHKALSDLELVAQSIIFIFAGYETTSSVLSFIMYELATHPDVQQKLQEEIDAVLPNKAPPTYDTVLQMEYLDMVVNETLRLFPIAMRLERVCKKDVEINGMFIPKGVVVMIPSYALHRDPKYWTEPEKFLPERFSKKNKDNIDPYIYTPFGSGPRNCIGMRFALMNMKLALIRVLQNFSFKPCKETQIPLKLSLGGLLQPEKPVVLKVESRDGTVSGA
# Sequence of Cytochrome P450 1A2 (Homo sapiens) (P05177 whole entry, looked up): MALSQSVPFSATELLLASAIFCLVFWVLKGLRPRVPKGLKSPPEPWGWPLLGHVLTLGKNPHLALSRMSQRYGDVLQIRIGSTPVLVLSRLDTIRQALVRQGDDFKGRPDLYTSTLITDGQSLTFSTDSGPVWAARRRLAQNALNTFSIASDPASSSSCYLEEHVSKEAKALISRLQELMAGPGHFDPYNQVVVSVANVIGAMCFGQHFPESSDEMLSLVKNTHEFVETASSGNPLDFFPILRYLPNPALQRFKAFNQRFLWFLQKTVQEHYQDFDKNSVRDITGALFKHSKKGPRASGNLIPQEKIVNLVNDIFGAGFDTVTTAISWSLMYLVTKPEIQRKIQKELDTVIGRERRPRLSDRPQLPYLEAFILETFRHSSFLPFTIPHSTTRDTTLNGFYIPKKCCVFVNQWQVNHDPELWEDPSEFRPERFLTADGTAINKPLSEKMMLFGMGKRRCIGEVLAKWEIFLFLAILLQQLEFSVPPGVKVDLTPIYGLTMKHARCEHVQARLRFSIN
# Sequence of 3',5'-cyclic-AMP phosphodiesterase 4B (Homo sapiens) (Q07343 whole entry, looked up): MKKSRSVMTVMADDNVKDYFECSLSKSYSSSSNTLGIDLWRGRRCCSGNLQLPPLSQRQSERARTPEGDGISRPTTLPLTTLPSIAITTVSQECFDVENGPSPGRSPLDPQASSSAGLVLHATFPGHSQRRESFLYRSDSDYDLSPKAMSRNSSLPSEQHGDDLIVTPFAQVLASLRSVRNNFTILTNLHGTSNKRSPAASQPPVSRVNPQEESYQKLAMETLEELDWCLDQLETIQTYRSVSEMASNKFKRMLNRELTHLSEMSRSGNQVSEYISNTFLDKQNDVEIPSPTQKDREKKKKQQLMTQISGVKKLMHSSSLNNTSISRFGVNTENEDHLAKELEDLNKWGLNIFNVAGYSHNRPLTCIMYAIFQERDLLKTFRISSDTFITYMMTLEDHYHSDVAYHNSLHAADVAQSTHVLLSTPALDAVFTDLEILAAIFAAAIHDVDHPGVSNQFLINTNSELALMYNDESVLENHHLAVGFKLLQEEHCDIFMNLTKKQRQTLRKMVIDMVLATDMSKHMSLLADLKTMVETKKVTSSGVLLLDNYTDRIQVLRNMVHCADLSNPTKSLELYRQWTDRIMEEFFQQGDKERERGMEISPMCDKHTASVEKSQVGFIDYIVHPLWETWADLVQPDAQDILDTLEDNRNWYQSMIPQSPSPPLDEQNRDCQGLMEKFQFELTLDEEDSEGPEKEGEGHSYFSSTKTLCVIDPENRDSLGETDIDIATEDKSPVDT
# Sequence of Cytochrome P450 2C19 (Homo sapiens) (P33261 whole entry, looked up): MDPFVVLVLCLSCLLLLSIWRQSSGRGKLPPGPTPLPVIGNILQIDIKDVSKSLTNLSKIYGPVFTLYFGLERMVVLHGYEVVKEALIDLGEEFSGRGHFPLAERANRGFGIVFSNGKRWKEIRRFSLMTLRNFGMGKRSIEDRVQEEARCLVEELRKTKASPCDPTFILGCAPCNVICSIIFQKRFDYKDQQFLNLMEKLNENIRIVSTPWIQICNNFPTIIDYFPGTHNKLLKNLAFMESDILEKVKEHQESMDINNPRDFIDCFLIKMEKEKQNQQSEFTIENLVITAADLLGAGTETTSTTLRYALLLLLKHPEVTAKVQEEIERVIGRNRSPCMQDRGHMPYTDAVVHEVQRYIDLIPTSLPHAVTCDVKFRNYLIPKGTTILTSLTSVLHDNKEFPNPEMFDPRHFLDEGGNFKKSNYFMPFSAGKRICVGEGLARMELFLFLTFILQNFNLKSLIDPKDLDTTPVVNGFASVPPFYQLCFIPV
# Sequence of Cytochrome P450 2C9 (Homo sapiens) (P11712 whole entry, looked up): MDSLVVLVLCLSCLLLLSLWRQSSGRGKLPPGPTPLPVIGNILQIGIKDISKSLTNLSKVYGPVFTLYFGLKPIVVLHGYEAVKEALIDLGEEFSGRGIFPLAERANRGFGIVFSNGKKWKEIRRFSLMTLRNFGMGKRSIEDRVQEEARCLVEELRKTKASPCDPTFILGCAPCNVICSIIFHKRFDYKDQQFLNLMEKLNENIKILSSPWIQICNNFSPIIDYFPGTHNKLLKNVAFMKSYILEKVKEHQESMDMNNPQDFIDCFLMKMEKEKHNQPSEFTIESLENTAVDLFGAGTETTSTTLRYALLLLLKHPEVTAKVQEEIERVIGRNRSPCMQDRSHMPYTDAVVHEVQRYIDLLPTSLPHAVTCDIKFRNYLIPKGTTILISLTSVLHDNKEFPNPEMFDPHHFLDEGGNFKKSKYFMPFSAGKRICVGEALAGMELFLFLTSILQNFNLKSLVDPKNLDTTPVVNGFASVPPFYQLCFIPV
# Sequence of Ubiquitin carboxyl-terminal hydrolase 1 (Homo sapiens) (O94782 whole entry, looked up): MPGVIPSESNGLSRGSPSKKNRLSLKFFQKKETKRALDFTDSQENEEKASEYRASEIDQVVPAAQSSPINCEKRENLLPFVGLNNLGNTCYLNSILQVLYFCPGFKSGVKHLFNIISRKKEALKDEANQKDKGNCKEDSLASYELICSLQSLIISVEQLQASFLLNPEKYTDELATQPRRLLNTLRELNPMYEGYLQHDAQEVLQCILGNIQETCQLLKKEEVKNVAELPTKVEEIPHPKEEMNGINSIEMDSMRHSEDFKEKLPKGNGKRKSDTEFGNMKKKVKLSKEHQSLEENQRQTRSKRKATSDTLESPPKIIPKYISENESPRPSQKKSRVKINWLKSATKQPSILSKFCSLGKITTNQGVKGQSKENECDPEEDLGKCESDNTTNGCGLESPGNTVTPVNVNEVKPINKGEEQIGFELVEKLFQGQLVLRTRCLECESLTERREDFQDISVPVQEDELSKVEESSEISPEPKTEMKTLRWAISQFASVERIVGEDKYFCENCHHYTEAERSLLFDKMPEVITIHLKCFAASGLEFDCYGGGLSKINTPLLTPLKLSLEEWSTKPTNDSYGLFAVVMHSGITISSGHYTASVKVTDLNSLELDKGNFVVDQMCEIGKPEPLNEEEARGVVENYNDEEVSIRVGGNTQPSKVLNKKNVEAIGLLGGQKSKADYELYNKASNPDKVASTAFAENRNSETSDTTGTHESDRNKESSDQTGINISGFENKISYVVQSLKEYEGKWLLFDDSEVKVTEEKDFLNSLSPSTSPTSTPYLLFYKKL
structure (smiles),measurement,setting,value
CC(=O)OC[C@]12C[C@H](OC(=O)CC(C)C)C(C)=C[C@H]1O[C@H]1[C@H](O)[C@@H](OC(C)=O)[C@@]2(C)[C@]12CO2,outcome,[1],inactive
CN1CCC2=C[C@@H](O)[C@@H]3OC(=O)c4cc5c(cc4C3C21)OCO5 (some centres not stated),outcome,[1],inactive
C[C@@H]1O[C@@H](O[C@H]2CC[C@]3(C=O)C4CC[C@]5(C)[C@@H](C6=CC(=O)OC6)CC[C@]5(O)[C@@H]4CC[C@]3(O)C2)[C@H](O)[C@H](O)[C@H]1O (some centres not stated),outcome,[1],inactive
Cc1ccccc1-c1cncnc1NCCc1cnc[nH]1,Potency,[2],> 20 µM (inactive)
same,Potency,[3],> 11.4 µM (inactive)
same,outcome,[4],inactive
same,Potency,[5],5.01 µM (active)
same,outcome,[6],inactive
same,Potency,[7],> 46 µM (inactive)
same,Potency,[8],> 46 µM (inactive)
same,outcome,[9],inactive
same,Potency,[10],inactive
same,Potency,[11],0.631 µM (active)
same,Potency,[12],inactive
same,Potency,[13],0.0501 µM (active)
same,Potency,[14],inactive
same,Potency,[15],inactive
same,"activity change, negative = inhibition",[16],6.91% (inactive)
same,max response,[16]; [20],9.82%
same,max response,[16]; [21],17.7%
same,Potency,[17],inactive
same,outcome,[1],inactive
COCC#CCN1CCCCC1c1cccnc1 (configuration not stated),outcome,[1],inactive
c1csc(CN2CCC3(CCNCC3)CC2)n1,Potency,[2],> 20 µM (inactive)
same,Potency,[3],> 11.4 µM (inactive)
same,outcome,[4],inactive
same,Potency,[5],inactive
same,"activity change, negative = inhibition",[18],-5.8% (inactive)
same,outcome,[6],inactive
same,outcome,[9],inactive
same,Potency,[10],inactive
same,"activity change, negative = inhibition",[16],-2.74% (inactive)
same,max response,[16]; [20],11.7%
same,max response,[16]; [21],11%
same,outcome,[1],inactive
CN1CCC2(CC1)CCN(C(=O)Oc1ccccc1)CC2,Potency,[2],> 20 µM (inactive)
same,Potency,[3],> 11.4 µM (inactive)
same,outcome,[4],inactive
same,Potency,[5],inactive
same,outcome,[6],inactive
same,Potency,[8],> 46 µM (inactive)
same,outcome,[9],inactive
same,Potency,[10],inactive
same,"activity change, negative = inhibition",[16],2.73% (inactive)
same,max response,[16]; [20],2.61%
same,max response,[16]; [21],7.31%
same,outcome,[1],inactive
CC(C)NC(=O)N1CCCC2(CCN(C(=O)Oc3ccccc3)CC2)C1,Potency,[2],> 20 µM (inactive)
same,Potency,[3],> 11.4 µM (inactive)
same,outcome,[4],inactive
same,Potency,[5],12.6 µM (active)
same,outcome,[6],inactive
same,Potency,[8],> 46 µM (inactive)
same,outcome,[9],inactive
same,Potency,[10],inactive
same,Potency,[12],inactive
same,"activity change, negative = inhibition",[16],6.21% (inactive)
same,max response,[16]; [20],27.7%
same,max response,[16]; [21],29.9%
same,outcome,[1],inactive
O=C(c1ccco1)N1CCC[C@@]2(CCN(Cc3ccncc3)C2)C1,Potency,[2],> 20 µM (inactive)
same,Potency,[3],> 11.4 µM (inactive)
same,outcome,[4],inactive
same,Potency,[5],3.98 µM (active)
same,"activity change, negative = inhibition",[18],-1.52% (inactive)
same,outcome,[6],inactive
same,outcome,[9],inactive
same,Potency,[10],inactive
same,Potency,[19],3.16 µM (active)
same,Potency,[12],inactive
same,Potency,[13],2.51 µM (active)
same,"activity change, negative = inhibition",[16],3.05% (inactive)
same,max response,[16]; [20],6.21%
same,max response,[16]; [21],9.36%
same,outcome,[1],inactive
CC(C)CN1CCCC2(CCN(C(=O)c3ccncc3)CC2)C1,Potency,[2],> 20 µM (inactive)
same,Potency,[3],> 11.4 µM (inactive)
same,outcome,[4],inactive
same,outcome,[6],inactive
same,Potency,[8],> 46 µM (inactive)
same,outcome,[9],inactive
same,Potency,[10],inactive
same,Potency,[12],inactive
same,"activity change, negative = inhibition",[16],5.13% (inactive)
same,max response,[16]; [20],11.3%
same,max response,[16]; [21],20.9%
same,outcome,[1],inactive
